What all share (assay): protein-binding microarray (PBM); PBM: ~300 nM protein, 6 mM HEPES pH 7.8, 80 mM KCl, 0.5 mM EDTA, 0.5 mM EGTA, 6% glycerol, 35 ng/ul poly-dIdC, 1% milk, 1 h, room temperature; Ap Aiptasia and Nv Nematostella (sea anemones) / Co Capsaspora / Aq Amphimedon (sponge) / Dm Drosophila / Hu human; RHD is the Rel homology domain; high values mean tight binding
Conditions in all cases: dsDNA, one strand shown

For one assay, the target named is T1, GST-Ap-NF-kB RHD (Exaiptasia pallida (Aiptasia), UniProt A0A913YAJ5 2-422).
T1 sequence: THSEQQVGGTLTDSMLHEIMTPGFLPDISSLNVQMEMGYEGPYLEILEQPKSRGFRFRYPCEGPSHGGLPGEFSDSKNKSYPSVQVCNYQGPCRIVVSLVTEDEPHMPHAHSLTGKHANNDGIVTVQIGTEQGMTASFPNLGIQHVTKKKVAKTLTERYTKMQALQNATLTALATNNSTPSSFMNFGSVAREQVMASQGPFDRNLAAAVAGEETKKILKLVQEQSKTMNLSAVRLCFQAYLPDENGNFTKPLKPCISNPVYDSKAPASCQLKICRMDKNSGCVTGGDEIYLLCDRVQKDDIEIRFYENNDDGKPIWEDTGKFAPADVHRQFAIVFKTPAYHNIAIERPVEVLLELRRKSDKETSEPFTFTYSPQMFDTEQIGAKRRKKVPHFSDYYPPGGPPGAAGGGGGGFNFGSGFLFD

The target of assay [1] is T2, GST-Nv-NF-kB (Cys allele) (Nematostella vectensis, UniProt E5G601 2-411).
T2 sequence: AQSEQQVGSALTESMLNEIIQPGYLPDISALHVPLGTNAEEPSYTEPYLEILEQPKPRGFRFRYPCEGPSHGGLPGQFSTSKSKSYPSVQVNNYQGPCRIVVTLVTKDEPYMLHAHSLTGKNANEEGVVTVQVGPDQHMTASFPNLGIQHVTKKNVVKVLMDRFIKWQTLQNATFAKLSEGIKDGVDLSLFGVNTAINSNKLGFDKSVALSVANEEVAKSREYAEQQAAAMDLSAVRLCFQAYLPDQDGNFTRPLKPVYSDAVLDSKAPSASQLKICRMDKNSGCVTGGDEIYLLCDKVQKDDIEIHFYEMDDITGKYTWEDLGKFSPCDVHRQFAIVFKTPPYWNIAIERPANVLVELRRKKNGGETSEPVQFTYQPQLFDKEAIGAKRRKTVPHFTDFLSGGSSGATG

Assay [2] deals with T3, GST-Nv-NF-kB (Ser allele) (Nematostella vectensis, UniProt A7UNT2 2-411).
T3 sequence: T2 sequence with Q21R, C66S, S207N, E215Q, V217A, E225K, A268E, D399E

The target of a further assay is T4, GST-Co-NF-kB (Capsaspora owczarzaki, UniProt F1ARL5 200-546).
T4 sequence: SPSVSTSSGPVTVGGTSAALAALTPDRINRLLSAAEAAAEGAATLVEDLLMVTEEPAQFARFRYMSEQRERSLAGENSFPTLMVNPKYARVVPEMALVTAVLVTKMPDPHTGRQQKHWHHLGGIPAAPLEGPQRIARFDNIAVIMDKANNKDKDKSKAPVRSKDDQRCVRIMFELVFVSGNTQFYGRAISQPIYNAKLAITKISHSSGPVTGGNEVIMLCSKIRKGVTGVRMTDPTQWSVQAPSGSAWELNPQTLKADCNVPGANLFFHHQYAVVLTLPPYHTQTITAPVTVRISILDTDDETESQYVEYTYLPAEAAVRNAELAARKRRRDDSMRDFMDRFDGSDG

A further assay concerns the target T5, GST-Dm-Relish (Drosophila melanogaster, UniProt Q94527 99-473).
T5 sequence: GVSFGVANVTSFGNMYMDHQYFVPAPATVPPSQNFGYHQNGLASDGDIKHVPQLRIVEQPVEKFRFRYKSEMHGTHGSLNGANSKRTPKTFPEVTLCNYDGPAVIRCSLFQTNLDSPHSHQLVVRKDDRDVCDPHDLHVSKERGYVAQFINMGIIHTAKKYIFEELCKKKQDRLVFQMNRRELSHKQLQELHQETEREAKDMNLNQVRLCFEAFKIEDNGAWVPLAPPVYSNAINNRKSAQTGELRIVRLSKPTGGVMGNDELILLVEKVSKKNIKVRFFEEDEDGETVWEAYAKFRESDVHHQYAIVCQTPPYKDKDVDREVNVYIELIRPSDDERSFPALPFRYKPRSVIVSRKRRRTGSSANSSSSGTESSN

The target in a further assay is T6, GST-Aq-NF-kB (Amphimedon queenslandica, UniProt A9Y5G7 2-389).
T6 sequence: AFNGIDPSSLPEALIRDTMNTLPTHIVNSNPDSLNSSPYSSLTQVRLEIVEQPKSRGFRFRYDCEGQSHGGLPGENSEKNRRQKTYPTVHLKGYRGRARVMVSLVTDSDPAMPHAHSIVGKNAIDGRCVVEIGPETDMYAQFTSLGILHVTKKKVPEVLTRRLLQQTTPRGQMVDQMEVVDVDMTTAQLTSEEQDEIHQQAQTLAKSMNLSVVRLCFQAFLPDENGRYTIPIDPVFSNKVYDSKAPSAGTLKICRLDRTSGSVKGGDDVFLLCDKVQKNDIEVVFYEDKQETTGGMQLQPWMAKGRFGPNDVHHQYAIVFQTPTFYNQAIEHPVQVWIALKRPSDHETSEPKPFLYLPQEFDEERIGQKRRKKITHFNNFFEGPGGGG

The target of the next assay is GST-Hu-p50 (Homo sapiens, UniProt P19838 7-356).
Sequence of GST-Hu-p50 (P19838 7-356): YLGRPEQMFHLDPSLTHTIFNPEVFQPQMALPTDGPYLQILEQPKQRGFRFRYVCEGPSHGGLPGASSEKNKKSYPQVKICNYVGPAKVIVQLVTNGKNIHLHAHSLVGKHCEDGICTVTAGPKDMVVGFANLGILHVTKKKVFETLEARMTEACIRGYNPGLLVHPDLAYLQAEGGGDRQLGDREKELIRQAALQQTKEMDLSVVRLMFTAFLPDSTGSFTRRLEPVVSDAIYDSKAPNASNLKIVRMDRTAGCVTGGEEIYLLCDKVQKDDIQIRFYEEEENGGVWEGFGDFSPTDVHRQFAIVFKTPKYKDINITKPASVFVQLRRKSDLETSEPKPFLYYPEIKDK

Results on twelve sequences are retold here after article PMC5700166.

Substitutions are numbered along the chain they refer to.

“CCGATTAACATCAAAAAGTCCCCTGATGTTAATCGGGTCTTGATTCGCTTGACGCTGCTG”: the binding signal in the assay with GST-Ap-NF-kB RHD is 9.45 z-score; in assay [1] it was 10.8 z-score; in assay [2], 11.1 z-score; with GST-Co-NF-kB, 5.57 z-score; in the assay with GST-Dm-Relish it was 10 z-score; with GST-Aq-NF-kB, 8.93 z-score. This sequence displayed a binding signal with GST-Hu-p50 of 7.85 z-score.
For “CCGATTAACATCAATTTCCCCCCTGATGTTAATCGGGTCTTGATTCGCTTGACGCTGCTG”, the binding signal with GST-Ap-NF-kB RHD came to 7.89 z-score; in assay [1], 7.68 z-score; in assay [2], 8.79 z-score; in the assay with GST-Co-NF-kB, 11.5 z-score; with GST-Dm-Relish, 6.02 z-score; in the assay with GST-Aq-NF-kB, 6.64 z-score. In the assay with GST-Hu-p50, the binding signal amounted to 6.75 z-score.
As to “CCGATTAACATCAGGGAAAATACTGATGTTAATCGGGTCTTGATTCGCTTGACGCTGCTG”, the binding signal with GST-Ap-NF-kB RHD was determined as 3.76 z-score; in assay [1], 6.09 z-score; in assay [2] it was 6.82 z-score; with GST-Co-NF-kB, 4.49 z-score; with GST-Dm-Relish, 4.93 z-score; with GST-Aq-NF-kB it was 5.71 z-score. Also, the binding signal with GST-Hu-p50 was 4.76 z-score.
In the case of “CCGATTAACATCATATTCCCCCATGATGTTAATCGGGTCTTGATTCGCTTGACGCTGCTG”, the binding signal was 6.56 z-score with GST-Ap-NF-kB RHD; 7.4 z-score in assay [1]; 7.13 z-score in assay [2]; 8.84 z-score with GST-Co-NF-kB; 3.91 z-score with GST-Dm-Relish; 5.97 z-score with GST-Aq-NF-kB. The same sequence yielded a binding signal with GST-Hu-p50 of 6.3 z-score.
As for “CCGATTAACATCAGGGGGAGAACTGATGTTAATCGGGTCTTGATTCGCTTGACGCTGCTG”, the binding signal with GST-Ap-NF-kB RHD was found to be 6.04 z-score; in assay [1], 5.02 z-score; in assay [2], 6.45 z-score; with GST-Co-NF-kB it was 7.22 z-score; in the assay with GST-Dm-Relish, 6.51 z-score; with GST-Aq-NF-kB, 4.8 z-score. Further, the binding signal with GST-Hu-p50 came to 5.85 z-score.
Turning to “CCGATTAACATCATTAGGGGAAGTGATGTTAATCGGGTCTTGATTCGCTTGACGCTGCTG”, the binding signal with GST-Ap-NF-kB RHD amounted to 4.61 z-score; in assay [1], 5.4 z-score; in assay [2], 7.61 z-score; with GST-Co-NF-kB, 3.41 z-score; with GST-Dm-Relish it was 2.36 z-score; with GST-Aq-NF-kB, 4.57 z-score. Further, the binding signal in the assay with GST-Hu-p50 is 5.39 z-score.
Take “CCGATTAACATCAAGGGGGGGTGTGATGTTAATCGGGTCTTGATTCGCTTGACGCTGCTG”: the binding signal with GST-Ap-NF-kB RHD was 4.34 z-score; in assay [1], 2.8 z-score; in assay [2] it was 3.53 z-score; with GST-Co-NF-kB it was 4.12 z-score; in the assay with GST-Dm-Relish it was 4.4 z-score; in the assay with GST-Aq-NF-kB it was 3.77 z-score. Further, the binding signal with GST-Hu-p50 was determined as 4.28 z-score.
On to “CCGATTAACATCAGGGGACTTACTGATGTTAATCGGGTCTTGATTCGCTTGACGCTGCTG”, for which the binding signal with GST-Ap-NF-kB RHD was 5.97 z-score; in assay [1], 5.56 z-score; in assay [2] it was 5.43 z-score; with GST-Co-NF-kB, 2.17 z-score; with GST-Dm-Relish, 8.32 z-score; with GST-Aq-NF-kB, 5.66 z-score. This sequence displayed a binding signal with GST-Hu-p50 of 5.68 z-score.
In the case of “CCGATTAACATCAAGAAAGTCCCTGATGTTAATCGGGTCTTGATTCGCTTGACGCTGCTG”, the binding signal in the assay with GST-Ap-NF-kB RHD worked out at 7.56 z-score; in assay [1], 8.86 z-score; in assay [2], 8.7 z-score; with GST-Co-NF-kB, 1.38 z-score; with GST-Dm-Relish it was 7.13 z-score; in the assay with GST-Aq-NF-kB, 6.74 z-score. The sequence also displayed a binding signal with GST-Hu-p50 of 6.05 z-score.
On to “CCGATTAACATCACGGGAAAACCTGATGTTAATCGGGTCTTGATTCGCTTGACGCTGCTG”, for which the binding signal with GST-Ap-NF-kB RHD came to 4.2 z-score; in assay [1], 4.49 z-score; in assay [2], 5.49 z-score; in the assay with GST-Co-NF-kB it was 5.1 z-score; with GST-Dm-Relish, 4.62 z-score; with GST-Aq-NF-kB, 5.78 z-score. The sequence further had a binding signal in the assay with GST-Hu-p50 of 3.46 z-score.
For “CCGATTAACATCACGGAATCCCCTGATGTTAATCGGGTCTTGATTCGCTTGACGCTGCTG”, the binding signal was determined as 8.93 z-score with GST-Ap-NF-kB RHD; 8.59 z-score in assay [1]; 9.68 z-score in assay [2]; 3.45 z-score with GST-Co-NF-kB; 9.36 z-score in the assay with GST-Dm-Relish; 6.48 z-score in the assay with GST-Aq-NF-kB. In the assay with GST-Hu-p50, this sequence registered a binding signal of 6.67 z-score.
For “CCGATTAACATCAAAAATTCCCCTGATGTTAATCGGGTCTTGATTCGCTTGACGCTGCTG”, the binding signal is 10.4 z-score in the assay with GST-Ap-NF-kB RHD; 12.8 z-score in assay [1]; 14 z-score in assay [2]; 9.75 z-score in the assay with GST-Co-NF-kB; 9.69 z-score with GST-Dm-Relish; 9.6 z-score with GST-Aq-NF-kB. This sequence registered a binding signal with GST-Hu-p50 of 7.99 z-score.
